# Compounds with a hit are over-represented: about 3.3% of the library has one in this group of screens.
# AmpC inh detg = blocks E. coli AmpC beta-lactamase in detergent assay; AmpC hydrolysis of nitrocefin, absorbance 480 nm, 0.01% Triton; P00811; 0.041% of 370,000 active; Potency, µM (top dose mostly 114 µM), inactives show at the highest dose activity change, negative = inhibition, hits mostly inhibitors;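 also: 0% = no-compound wells and -100% = no-enzyme wells; nearly all actives have a fitted effect of over 25% in size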
# Target sequence (P00811 whole entry, looked up): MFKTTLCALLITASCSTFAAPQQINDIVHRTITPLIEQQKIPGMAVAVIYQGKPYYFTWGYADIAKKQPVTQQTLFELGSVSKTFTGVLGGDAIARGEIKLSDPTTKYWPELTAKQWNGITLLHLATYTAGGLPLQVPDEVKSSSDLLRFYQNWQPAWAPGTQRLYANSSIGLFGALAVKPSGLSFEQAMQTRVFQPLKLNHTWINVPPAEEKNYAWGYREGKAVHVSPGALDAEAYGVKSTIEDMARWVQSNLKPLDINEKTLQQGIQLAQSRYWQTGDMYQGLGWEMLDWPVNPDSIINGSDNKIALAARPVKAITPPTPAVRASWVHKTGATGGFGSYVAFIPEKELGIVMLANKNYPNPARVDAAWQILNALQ
#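 AmpC (5.3 nM in the dispensed reagent) in 20 mM phosphate pH 7.0 with 0.01% (detergent screen) or 0.0001% Triton X-100 was preincubated with compounds for 15 min at room temperature. Nitrocefin was then added from an 800 uM solution, and hydrolysis was followed at 480 nm.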
# AmpC no deterg = AmpC beta-lactamase inhibition without detergent. P00811. AmpC nitrocefin hydrolysis, absorbance 480 nm, 0.0001% Triton. Potency, µM (series often up to 57.1 µM), without a hit: top-dose activity change, negative = inhibition, usual class: inhibitors. 0.52% of 330,000 active. AID 485341;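 also: plate controls were no compound for no effect and no enzyme for full effect; nearly all actives have a fitted effect of over 20% in size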
#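 20 mM phosphate pH 7.0 + 0.01% (detergent screen) or 0.0001% Triton X-100; 5.3 nM AmpC reagent; cpd preinc 15 min RT; nitrocefin (800 uM stock) to start; A480 q20 s × 4 min; Activity was normalised to no-enzyme and no-compound control wells.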
# Sm TGR block = S. mansoni TGR enzyme inhibition; Potency, µM (series often up to 114 µM), for inactives: top-dose activity change, negative = inhibition, hits mostly inhibitors; 3% of 360,000 active; purified TGR, DTNB reduction, TNB absorbance 405 nm; AID 485364; also: nearly all actives have a fitted effect of over 60% in size
#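 TGR 20 nM + NADPH 100 uM (dispensed conc.), cpd preinc 15 min RT; start with NADPH (500 uM addition) then DTNB (15 mM addition). Kinetic TNB absorbance, 405 nm filter. Four-parameter Hill fit across titration.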
# * marks the source's active call; other numbers are inactive results; ? = inconclusive; · = not tested or not shown; [ ] = another dose, or the depositor's remark. Calls follow the shape of the dose curve; as a rule, active = well fitted curve in the direction sought with a large enough effect; inconclusive = small, poorly fitted or top-dose-only effect, or another doubt; inactive = no such curve, though single readings can be large; an effect the other way counts as inactive or inconclusive. Unless noted, % is scaled to controls: 0 for no effect and ±100 for the full control effect; potency is read from the fitted curve at half-maximal effect.
SMILES,AmpC inh detg,AmpC no deterg,Sm TGR block
CC(=O)NC(c1ccco1)c1cc(F)c2cccnc2c1O (stereo not given),8.6%,-3.6%,?
COC(=O)C(CCCCNC(=O)OCc1ccccc1)NC(=O)CN (stereo not given),-4.4%,-4.2%,79.4µM*
O=C(c1cc2ccc3cccnc3c2[nH]1)N1CCN(c2cccc(C(F)(F)F)c2)CC1,17.4%,·,11.7%
CCN(CC)c1c([N+](=O)[O-])c(=O)n(C)c2ccccc12,1.9%,-18.9%,-0.6%
O=C(CSc1nnc(-c2ccc(Cl)cc2)n1Cc1ccco1)c1cccs1,-9.6%,-31.3%,28.2µM*
C/C(=N\Nc1nc(C)c(C)s1)c1ccc([N+](=O)[O-])cc1,?,-17.1%,22.4µM*
Cc1cc(NC(=O)CSc2nc3ccccc3[nH]2)no1,-7.3%,18.1%,-0.1%
O=S(=O)(Nc1nc2ccccc2nc1NCc1ccco1)c1ccc(Cl)cc1,-1.7%,-14.5%,0.0%
Cc1ccc(NN2C(=O)C=CC2=O)cc1,-13.9%,-9.2%,-12.0%
Cc1ccc(C(=O)N2C(CC(=O)Nc3ccc(Cl)cc3)C(=O)NC3CCCCC32)cc1 (stereo not given),-9.6%,78.3%,25.1%
CC(=O)Nc1sc(/C(C#N)=C/c2ccc(Cl)c(Cl)c2)nc1-c1ccc(C)cc1,-3.0%,4.47µM*,-8.3%
COc1ccc(CNC(=O)C2CCN(S(=O)(=O)c3cccc(C(F)(F)F)c3)CC2)cc1,-10.9%,15.0%,-6.0%
Cc1onc(-c2ccccc2)c1C(=O)Nc1cccc(C#N)c1,2.8%,11.2µM*,3.2%
O=C1C2C3C=CC(C2C(=O)N1C1CCCCC1)C1C2C(=O)N(C4CCCCC4)C(=O)C2C31 (stereo not given),-13.1%,-9.7%,-10.1%
CCOc1ccc(NC(=O)COc2ccc(S(=O)(=O)NC3CCCCC3)cc2)cc1,22.2%,·,-0.8%
O=C(CN1C(=O)c2ccc([N+](=O)[O-])cc2C1=O)NCc1ccc(C(=O)O)cc1,-4.6%,-11.3%,-16.4%
O=C(NC(=S)Nc1ccc(S(=O)(=O)N2CCCCC2)cc1)c1cccs1,-9.2%,-32.9%,?
CN=c1scc(-c2ccc(F)cc2)n1/N=C/c1ccc(O)c(O)c1,-12.7%,-34.0%,11.2µM*
Cc1oc(C)c2c(=O)cc(-c3ccc4c(c3)OCO4)cc(OC(=O)c3ccccc3Cl)c12,9.8%,·,39.8µM*
CC(=O)C1=C(O)C(=O)N(CCc2c[nH]c3ccccc23)C1c1ccco1 (stereo not given),-2.9%,-27.3%,39.8µM*
O=C(CN1C(=O)NC2(CCOc3ccccc32)C1=O)c1cccs1 (stereo not given),·,-17.4%,·
CCCC(=O)N(Cc1cc(=O)[nH]c2ccccc12)c1ccc(C)cc1C,-4.9%,0.0%,-2.8%
CCC(=O)N1c2nc(-c3ccco3)nn2C2(CCCCC2)[C@@H]2CCCC[C@@H]21,18.2%,·,39.8µM*
Cn1c(=O)c2c(nc(CN3CCN(Cc4ccccc4)CC3)n2CCN2CCOCC2)n(C)c1=O,10.1%,32.4%,39.8µM*
CC(C)(C)OC(=O)N1CCC(CC2CC(c3cccc(Br)c3)=NO2)(C(=O)NCC2CCCCC2)CC1 (stereo not given),1.4%,20.5%,15.5%
SMILES,AmpC inh detg,AmpC no deterg,Sm TGR block
COc1ccc(NC(=O)CCS(=O)(=O)c2cc(Br)cc3c2N(C(C)=O)CC3)c(OC)c1,0.4%,·,?
C[C@H](CO)N1C[C@H](C)[C@@H](CN(C)Cc2ccncc2)Oc2c(NS(=O)(=O)c3ccc(F)cc3)cccc2C1=O,·,96.4%,·
COc1ccc(C(C)=O)cc1COC(=O)CSCC(=O)Nc1ccc(C)cc1,-12.5%,-17.2%,35.5µM*
CC(=O)Nc1ccc(S(=O)(=O)c2cc(O)ccc2O)cc1,1.1%,-21.9%,6.31µM*
COc1ccc(C(=O)C2CCCN(C(=O)c3ccc(CSC)o3)C2)cc1F (stereo not given),1.6%,49.8%,28.2µM*
COc1ccc(N2CCN(CC(=O)Nc3nc(C)cs3)CC2)cc1,-1.7%,-8.0%,3.6%
COC(=O)Nc1ccc(S(=O)(=O)N2CCCC(C(=O)N3CCC(C)CC3)C2)cc1 (stereo not given),-0.4%,25.7%,-12.1%
O=C(Nc1cccc(-c2ccc(F)cc2)c1)C1CCCN(C(=O)c2cscn2)C1 (stereo not given),-2.3%,65.3%,11.3%
Cc1cccc(NC(=O)/C(C#N)=C/c2ccccc2Cl)n1,-8.3%,-20.5%,-31.1%
COc1ccc(S(=O)(=O)N2CCOCC2)cc1NC(=O)Cc1ccc2c(c1)OCCO2,2.1%,11.1%,-18.1%
CCOc1ccc(N(CC(=O)NCc2ccc(OC)cc2)S(C)(=O)=O)cc1,-0.2%,-3.7%,5.3%
CCSc1oc(-c2cccs2)nc1S(=O)(=O)c1ccc(Br)cc1,1.1%,·,-13.6%
Cc1cccc(NC(=O)CN2C(=O)N/C(=C\c3cccn3-c3cccc(C(=O)O)c3)C2=O)c1,-4.6%,-13.6%,-1.3%
O=C(O)c1c(C(=O)O)c(-c2ccc(Cl)c(Cl)c2)n2c1CSC2,6.2%,-35.5%,-31.4%
COc1ccc(N2CCN(CC(=O)Nc3ccc(C)c(C)c3)CC2)cc1,?,107.3%,-4.6%
Cc1cc(=O)oc2cc(OCCSCCN3CCCCC3)ccc12,1.5%,-14.6%,2.0%
O=c1cc(CCl)nc2sc3ccccc3n12,0.3%,-17.9%,39.8µM*
O=C(c1ccco1)N1CCn2cccc2C1c1ccccc1 (stereo not given),-2.3%,-1.4%,35.5µM*
CN(c1ccccc1)S(=O)(=O)c1cccc(NC(=O)CN2C(=O)NC3(CCCC3)C2=O)c1,-13.3%,-25.2%,-11.2%
Nc1ccc(S(=O)(=O)Nc2nc3ccccc3o2)cc1,-11.6%,-17.8%,-2.3%
CCOc1cc(C=C(C#N)C#N)ccc1Oc1ccc([N+](=O)[O-])cn1,1.8%,-37.4%,·
COc1ccc(Cl)cc1NC(=O)CN(C)S(=O)(=O)c1ccc(Br)s1,-10.8%,·,4.2%
Cc1cccc(NC(=O)CCS(=O)(=O)c2ccc3c(c2)oc(=O)n3C)c1,-12.1%,-20.1%,?
CC(=O)C1=C(O)C(=O)N(CCc2c[nH]c3ccccc23)C1c1ccc(C)cc1 (stereo not given),-1.6%,-34.0%,6.7%
CCOC(=O)N1CCN(C(=O)c2ccc(CS(=O)c3ccccc3)o2)CC1 (stereo not given),-2.5%,-3.7%,-4.6%
COc1ccc(CC(=O)Nc2c(C(=O)Nc3ccccc3F)oc3ccccc23)cc1,7.0%,·,2.2%
C/C=C\C=C\C(=O)N1CC2(CC(c3cccc(NC(=O)CC(c4ccccc4)c4ccccc4)c3)=NO2)C[C@H]1C(N)=O (stereo not given in full),-7.0%,165.8%,7.08µM*
O=C(CSc1nc2scc(-c3ccco3)c2c(=O)n1-c1ccccc1)N1CCOCC1,0.4%,-6.8%,44.7µM*
CCOCCCN(C(=O)CCC(=O)Nc1cc(C)on1)C(C(=O)NC(C)(C)C)c1ccccc1Cl (stereo not given),-6.4%,48.5%,0.4%
O=C1CC(N2CCC(c3nc4ccccc4o3)CC2)C(=O)N1c1ccc(Cl)c(C(F)(F)F)c1 (stereo not given),?,36.8%,14.1µM*
